Results on ten compounds are retold here after PubChem BioAssay AID2544 (Sanford-Burnham Center for Chemical Genomics, 2010).

Molecules are shown by their SMILES. Among all 330,000 compounds or so, about 390 (0.12%) were called active. What follows is part of a selection rich in actives, with near analogues and random picks from the rest. A number with no mark means an inactive call.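 Rule for the calls: active = inhibition reaching a set limit with compound at 10 µM in the primary screen (cut at about 35% in these data); inactive = the rest.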

Chain of Intestinal-type alkaline phosphatase (Homo sapiens) (P09923 whole entry, looked up): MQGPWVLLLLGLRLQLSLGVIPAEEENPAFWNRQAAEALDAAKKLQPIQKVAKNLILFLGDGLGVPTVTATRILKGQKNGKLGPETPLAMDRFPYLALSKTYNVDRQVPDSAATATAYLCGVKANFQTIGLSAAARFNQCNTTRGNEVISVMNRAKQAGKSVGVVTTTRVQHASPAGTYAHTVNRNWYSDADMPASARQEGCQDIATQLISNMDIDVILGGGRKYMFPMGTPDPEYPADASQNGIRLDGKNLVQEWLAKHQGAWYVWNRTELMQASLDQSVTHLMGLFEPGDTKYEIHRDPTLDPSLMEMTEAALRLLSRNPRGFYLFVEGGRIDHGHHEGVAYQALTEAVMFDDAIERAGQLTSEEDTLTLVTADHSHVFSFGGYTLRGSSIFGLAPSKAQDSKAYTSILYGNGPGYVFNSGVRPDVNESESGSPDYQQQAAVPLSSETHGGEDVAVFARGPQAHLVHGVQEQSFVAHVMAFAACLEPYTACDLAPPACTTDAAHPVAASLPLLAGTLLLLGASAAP

This test addresses Intestinal-type alkaline phosphatase (Homo sapiens) (UniProt P09923). In words: blockers of intestinal alkaline phosphatase activity – biochemical, luminescence, uHTS, primary screen (AID 2544).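 Note: plate controls were DMSO wells with enzyme for no effect and no-enzyme buffer wells for full effect.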 The following applies: purified IAP, CDP-Star luminescence, 30 min; at 10 µM; stronger effect = higher value.
The inhibition is the drop in the measured response relative to a control, in per cent. For `CN(c1ccccc1)c1ccc([N+](=O)[O-])c2nonc12`, the inhibition was 45.8% (active).

In the case of `Cc1ccc2c(c1)C1CN(C)CCC1N2C(=O)Cn1nnc(-c2ccccc2F)n1` (stereo not given), the inhibition is -5.5%.

Consider `COc1ccc(NC(=O)c2cn(CCC#N)nc2-c2ccc([N+](=O)[O-])cc2)cc1`, for which the inhibition is 1.2%.

Regarding `CCOCCc1c(O)[nH]c(=S)[nH]c1=O`, the inhibition was 7.2%.

Take `Cc1ccc2c(c1)=C/C(=C\c1c(O)[nH]c(=O)[nH]c1=O)C(=O)N=2`: the inhibition is -9.3%.

For `CCN(CC)c1ccc([N+](=O)[O-])c2cccnc12`, the inhibition was 26.2%.

Consider `COc1ccccc1N=Nc1c(O)[nH]c(=S)[nH]c1=O`, for which the inhibition is 37.5% (active).

Take `O=C(OCCN1CCOCC1)C1(c2ccccc2)CCCC1`: the inhibition is -11.7%.

As to `O=C1N=c2ccccc2=C/C1=C\c1c(O)[nH]c(=S)[nH]c1=O`, the inhibition was -13%.

For the compound `COc1ccc(-n2c(O)c(C(C)=Nc3ccc4c(c3)CCC4)c(=O)[nH]c2=O)cc1`, the inhibition was -16.1%.
